TDP1 cell noCPT – qHTS for Inhibitors of human tyrosyl-DNA phosphodiesterase 1 (TDP1): qHTS in cells in absence of CPT. DT40 Tdp1-/- hTDP1 cells, no CPT, ATP luminescence, 48 h. Potency, µM (highest dose often 46.2 µM), without a hit: top-dose activity change, negative = growth inhibition, actives largely listed as inhibitors. 15% of 420,000 active. AID 686978, 2013; also: potency is read from the fitted curve at half-maximal effect; % is scaled to controls: 0 for no effect and ±100 for the full control effect; nearly all actives have a fitted effect of over 55% in size
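Seeded 400 DT40-hTDP1 cells/well (vehicle DMSO, no 20 nM CPT); pinned compounds; ≥48 hr at 37 °C; CellTiter-Glo luminescence as viability measure.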
DT40 TDP1 CPT – growth inhibition of DT40 Tdp1-/-;hTDP1 cells with camptothecin (screen for TDP1 inhibitors) | chicken DT40 Tdp1-/-;hTDP1 cells + 20 nM CPT, ATP luminescence, 48 h | 12% of 420,000 active | Potency, µM (series often up to 46.2 µM), for the others: at the top dose activity change, negative = growth inhibition, hits mostly inhibitors | AID 686979; also: potency is read from the fitted curve at half-maximal effect; % is scaled to controls: 0 for no effect and ±100 for the full control effect; nearly all actives have a fitted effect of over 55% in size
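Chicken DT40 Tdp1-/- cells complemented with human TDP1, 400 cells/well, exposed to compounds plus 20 nM camptothecin for at least 48 h at 37 C; viability read as ATP content by CellTiter-Glo luminescence.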
IL-1B inflam inh – inflammasome signaling inhibition, IL-1 beta readout | THP-1 LPS/ATP IL-1B secretion, AlphaLISA, 16 h; active compounds read low | activity change, % at 57.5 µM | 4.7% of 360,000 active | AID 743279; in the data active = activity change below about -50%; inconclusive = mostly about -30% to -49%; also: % is scaled to controls: 0 for no effect and ±100 for the full control effect
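Secreted IL-1B measured by AlphaLISA bead assay after 16 h compound exposure of THP-1 cells; compounds (final up to 57.5 uM) added 1 h before LPS (250 ng/mL) and ATP (1.25 mM) stimulation; lower signal means less secretion.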
TGFb SMAD3 inh – blocks TGF-b signaling; Potency, µM (titrated, usually from 46.1 µM), for the others: at the highest dose activity, negative = inhibition, hits mostly inhibitors; AID 588855; 1.2% of 410,000 active; HepG2 CAGA-GFP TGF-b/SMAD3 reporter, GFP fluorescence, 18 h; TGF-beta stimulated, 500 pg/mL final; also: potency is read from the fitted curve at half-maximal effect; % is scaled to controls: 0 for no effect and ±100 for the full control effect; nearly all actives have a fitted effect of over 65% in size
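HEPG2 CAGA-GFP cells (1000/well, DMEM with 1% FBS) were pre-incubated 2 h at 37 degrees C, given compound by pin tool, then stimulated with TGF-beta at 500 pg/mL final for 18 h before per-cell GFP fluorescence imaging.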
ASM inhibitor – blocks human secretory acid sphingomyelinase; Potency, µM (titrated, usually from 57.5 µM), for inactives: at the highest dose activity change, negative = inhibition, usual class: inhibitors; P17405; placental ASM, HMU-PC fluorogenic substrate, 60 min; 0.006% of 340,000 active; also: potency is read from the fitted curve at half-maximal effect
Target sequence (P17405 47-631 limits assumed): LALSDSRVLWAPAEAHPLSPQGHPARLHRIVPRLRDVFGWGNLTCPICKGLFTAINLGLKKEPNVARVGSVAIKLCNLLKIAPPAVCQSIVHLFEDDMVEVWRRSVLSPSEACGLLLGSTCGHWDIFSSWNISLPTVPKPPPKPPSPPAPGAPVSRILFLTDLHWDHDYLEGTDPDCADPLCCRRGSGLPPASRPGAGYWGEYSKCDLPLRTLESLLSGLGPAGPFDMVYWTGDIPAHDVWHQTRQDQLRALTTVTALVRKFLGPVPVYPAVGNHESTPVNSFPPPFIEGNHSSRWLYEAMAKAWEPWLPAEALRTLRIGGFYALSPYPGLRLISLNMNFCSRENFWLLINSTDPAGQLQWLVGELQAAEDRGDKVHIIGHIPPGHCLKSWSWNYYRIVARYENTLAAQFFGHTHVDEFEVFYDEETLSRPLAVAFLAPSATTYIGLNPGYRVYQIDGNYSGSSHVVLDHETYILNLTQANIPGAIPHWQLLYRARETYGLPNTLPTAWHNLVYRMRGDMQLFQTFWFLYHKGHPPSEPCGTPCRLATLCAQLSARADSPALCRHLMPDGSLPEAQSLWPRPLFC
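Human placenta-derived ASM enzyme was preincubated with compound for 10 minutes at room temperature, then given fluorogenic substrate HMU-PC0 (9 uM final) for 60 minutes at 37 °C; a pH 10 stop preceded fluorescence reading at Ex 386/Em 447 nm.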
HepG2 tox – HepG2 cytotoxicity, counter-screen for TGF-b inhibitors. HepG2 CAGA-GFP viability, ATP luminescence, 18 h. Potency, µM (series often up to 46.1 µM), without a hit: at the highest dose activity change, negative = cytotoxicity, actives largely listed as cytotoxic. 0.76% of 410,000 active; also: potency is read from the fitted curve at half-maximal effect
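HepG2 CAGA-GFP cells (1000/well, DMEM with 1% FBS) received compound, then TGF-beta at 500 pg/mL final, and were incubated 18 hours at 37 degrees C. Viability was read by CellTiter-Glo luminescence. Media-only wells were set as complete cell-killing and DMSO as no toxicity.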
The depositor's hits bear a star; i = inactive; ? = inconclusive; · = no result given. Most compounds without a hit are left out; they make up all but 19% or so of the library. Unless noted, calls follow the shape of the dose curve; as a rule, active = well fitted curve in the direction sought with a large enough effect; inconclusive = small, poorly fitted or top-dose-only effect, or another doubt; inactive = no such curve, though single readings can be large; an effect the other way counts as inactive or inconclusive.

SMILES	TDP1 cell noCPT	DT40 TDP1 CPT	IL-1B inflam inh	TGFb SMAD3 inh	ASM inhibitor	HepG2 tox
Cc1cc(C(=O)CSc2nc3ccccc3o2)c(C)n1CC1CCCO1 (stereo unspecified)	18µM*	9.2µM*	6	?	-1%	-15%
Cc1nnc(N2CCN(C(=O)Nc3cc(F)ccc3F)CC2)c2nn(-c3ccc(Cl)cc3)c(C)c12	21µM*	21µM*	·	?	·	-9%
CC1(c2nnc(-c3ccccc3)o2)CC(c2ccc(Cl)cc2)=NO1 (stereo unspecified)	-28%	-11%	2	-13%	-15%	-11%
Cc1ccccc1-c1nc2c(c(SCc3cccc(Cl)c3)n1)Cc1c(CO)cnc(C)c1O2	2%	?	·	-25%	·	6%
CC1=C(C(=O)N2CCOCC2)CC(CC(=O)NCc2ccco2)C(=O)N1Cc1ccccc1 (stereo unspecified)	?	-4%	10	-5%	·	20%
CC1(C)N=C(N)N=C(N)N1c1ccc(CCCCc2ccccc2)cc1	0.37µM*	0.65µM*	?	?	·	-53%
C[C@@H](C(=O)NC1CCN(Cc2ccccc2)CC1)N1C(=O)N2CCc3c([nH]c4ccccc34)[C@@]2(C)C1=O	?	23µM*	-18	?	-2%	-27%
Oc1ccc(/C=C/c2nc(-c3ccccc3O)n(-c3ccccc3)n2)cc1	?	?	-66*	?	-16%	-100%
COc1ccccc1C1=NOC(Cn2c(NCCCO)nc3c2c(=O)n(C)c(=O)n3C)C1 (stereo unspecified)	?	4%	19	2%	-1%	9%
CCc1ccc(S(=O)(=O)Nc2cc3c(cc2C)n(C)c(=O)n3C)cc1	2.9µM*	5.2µM*	29	-12%	-3%	-26%
CCC(CC)C(=O)NCc1ccc2c(c1)cc(C)n2C	?	10µM*	17	21%	-2%	4%
COc1cccc(C(=O)Nc2nc3ccccc3[nH]2)c1	?	-23%	-19	-7%	-7%	-70%
COc1cc(NC(=O)N2CCc3c(sc4c3CCCC4)C2c2ccccc2)cc(OC)c1OC (stereo unspecified)	21µM*	10µM*	·	0%	·	3%
COc1ccc(-n2ncc(C(=O)NCCc3ccsc3)c2C2CCN(C(=O)OC(C)(C)C)CC2)cc1	?	23µM*	·	0%	·	-1%
Cc1ccccc1OCc1nnc(SC(C)C(=O)O)n1-c1ccccc1 (stereo unspecified)	5%	-11%	-8	1%	·	-56%
CN(c1ccc(C(=O)N2CCN(Cc3ccccc3)CC2)cc1)S(=O)(=O)c1ccccc1	15µM*	-28%	?	-26%	9%	-6%
COc1cccc(NC(C)(C)c2nnnn2-c2c(C)cccc2C)c1	?	8%	·	-5%	0%	-32%
COc1ccc(OC)c(NC(=O)CN2CCC(C(=O)c3ccc(C)cc3)CC2)c1	21µM*	26µM*	-11	-28%	-5%	-11%
COC(=O)C(=O)C1CCc2c(Cl)cc(OC)c(OC)c2C1=O (stereo unspecified)	7%	5%	24	-14%	0%	-20%
CN(C)S(=O)(=O)c1ccc(NCC2COc3ccccc3O2)c([N+](=O)[O-])c1 (stereo unspecified)	23µM*	16µM*	-22	?	-26%	-33%
CCOc1cc(C(=O)NC2CC(C)(C)NC(C)(C)C2)cc(OCC)c1OCC	4%	7%	-19	7%	2%	-12%
Cc1nnc(N2CCN(c3ccccc3F)CC2)c2c1nnn2Cc1ccccc1	16µM*	?	·	-1%	·	0%
C[N+]1(CC(=O)c2ccc(Oc3ccccc3)cc2)CCOCC1	?	?	·	-1%	·	3%
COc1ccc(CCCc2nnc(SCc3nc4ccccc4c(=O)[nH]3)n2C)c(C)c1	-10%	-25%	1	8%	1%	-6%
Cn1nc(CC(=O)Nc2ccc3c(c2)CCC3)c2ccccc2c1=O	1.6µM*	3.3µM*	89	-4%	-3%	3%
SMILES	TDP1 cell noCPT	DT40 TDP1 CPT	IL-1B inflam inh	TGFb SMAD3 inh	ASM inhibitor	HepG2 tox
CCOc1ccc(NS(=O)(=O)c2ccc3c(c2)N(C(C)=O)CCS3)cc1	?	?	0	-16%	3%	-2%
CC1Cc2ccccc2N1C(=S)NC(=O)c1ccc(Cl)cc1Cl (stereo unspecified)	10µM*	?	22	?	-5%	-6%
COc1ccc(-c2sc3cc(OC)ccc3c2-c2ccc(OCCN3CCCCC3)cc2)cc1	5.8µM*	4.6µM*	?	·	·	·
COc1ccc(CCNC(=O)CCCn2c(=O)c3ccccc3n(CC(=O)Nc3cccc(C)c3)c2=O)cc1OC	18µM*	?	·	?	·	-19%
CCOC(=O)[C@]12CCCC=C1N(Cc1ccc3c(c1)OCO3)C(=O)[C@H](CC(=O)N1CCOCC1)C2	-25%	?	24	·	·	·
Cc1ccc(NC(=O)CCN2C(=O)c3ccccc3C2=O)cc1	3%	20%	-24	-1%	-2%	-2%
Cc1ccc(C)c(NC(=O)N2CCN(C(=O)c3nsc4ccccc34)CC2)c1	18µM*	?	·	-17%	·	9%
Cc1ccc(CNc2nc(C)cs2)cc1	-28%	-3%	-58*	-1%	-3%	-1%
Cc1nc(Nc2ccc(S(N)(=O)=O)cc2)sc1-c1ccccc1	18µM*	?	-80*	?	-18%	-121%
COc1cc(NC(=O)Cn2c(=O)n(-c3ccccc3)c(=O)c3c4c(sc32)CCCC4)cc(OC)c1	-28%	-6%	·	5%	·	-2%
CCc1c(C)nc2ncnn2c1NCCc1ccc(OC)cc1	3.5µM*	2.8µM*	-21	-6%	0%	-15%

Bioassay records (PubChem BioAssay)
